From PubChem BioAssay
JMJD2A Tudor – qHTS Assay for Inhibitors of JMJD2A-Tudor Domain. Potency, µM (titrated, usually from 114 µM), hits mostly inhibitors. AlphaScreen JMJD2A-Tudor / H3K4me3 peptide binding. actives 4.4% (n = 390,000). Lysine-specific demethylase 4A (Homo sapiens), O75164; also: nearly all actives have a fitted effect of over 50% in size
G9a inh – qHTS Assay for Inhibitors of Histone Lysine Methyltransferase G9a; Potency, µM (top dose mostly 102 µM), usual class: inhibitors; Histone-lysine N-methyltransferase EHMT2 (Homo sapiens), Q96KQ7; actives 8.8% (n = 350,000); AID 504332, 2011; G9a H3K9 monomethylation, AlphaScreen, 2 h; also: nearly all actives have a fitted effect of over 75% in size
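Enzyme 20 nM + cpd, 15 min RT; add b-H3K9 pep 500 nM / SAM 20 uM; 2 h RT; anti-H3K9me1 Ab 0.5 ug/mL + SA donor / anti-rabbit acceptor beads 20 ug/mL each, 10 min; AlphaScreen read.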
TDP1 inh – qHTS Assay for Inhibitors of Tyrosyl-DNA Phosphodiesterase (TDP1); recombinant TDP1, AlphaScreen DNA substrate cleavage; Potency, µM (titrated, usually from 130 µM), most hits filed as inhibitors; actives 0.28% (n = 350,000); Tyrosyl-DNA phosphodiesterase 1 (Homo sapiens), Q9NUW8; AID 485290, 2010; also: nearly all actives have a fitted effect of over 40% in size
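Tdp1 1 nM final; 15 min RT w/ cpd; substrate 15 nM, 5 min; beads 10 ug/ml, 10 min; AlphaScreen read. Neg ctrl: no enzyme.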
HP1b binding inh – HTS for Inhibitors of HP1-beta Chromodomain Interactions with Methylated Histone Tails; Potency, µM (titrated, usually from 114 µM), hits mostly inhibitors; AlphaScreen HP1-beta / biotin-H3K9me3 peptide binding; Chromobox protein homolog 1 (Homo sapiens), P83916; actives 0.56% (n = 390,000); AID 540317, 2011; also: nearly all actives have a fitted effect of over 70% in size
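AlphaScreen: HP1-beta (50 nM) preformed 30 min with biotin-H3(1-18)K9me3 peptide (50 nM) in PBS pH 7.4, 0.01% Tween-20. Compound added for 30 min at RT, then streptavidin donor/nickel chelate acceptor beads (10 ug/mL) for 30 min.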
Sfp PPTase inh – qHTS Assay for Inhibitors of Bacillus subtilis Sfp phosphopantetheinyl transferase (PPTase); 4'-phosphopantetheinyl transferase ffp (Bacillus subtilis), Q9F4F7; Biochemical Sfp PPTase activity, qHTS; Potency, µM, usual class: inhibitors; actives 3.5% (n = 310,000);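 also: the enzyme is Sfp with the accession as filed and its product quenches rhodamine fluorescence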
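Sfp 15 nM + cpd, 15 min RT; start w/ rhodamine-CoA 5 uM, BHQ-2-YbbR 12.5 uM (final); 50 mM Hepes pH 7.6, 10 mM MgCl2, 0.01% NP-40, 0.01% BSA; read 525/598 nm at 0 and 30 min.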
BAZ2B block – qHTS Assay for Inhibitors of BAZ2B; AID 504333, 2011; AlphaScreen BAZ2B-H3K14Ac peptide displacement; Potency, µM (series often up to 114 µM), actives largely listed as inhibitors; Bromodomain adjacent to zinc finger domain protein 2B (Homo sapiens), Q9UIF8; actives 4.4% (n = 360,000); also: nearly all actives have a fitted effect of over 60% in size
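Multi-concentration screen (max 110 uM) measuring displacement of acetylated histone H3 peptide from BAZ2B by AlphaScreen, using 50 nM protein, 50 nM peptide and 10 ug/mL streptavidin donor plus Ni-chelate acceptor beads.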
Each line names hits and unclear results; the compound was inactive in the other large screens. Rows were chosen to be rich in hits. Some 12% of all compounds tested hit in one or more screens of this group. Calls follow the shape of the dose curve; as a rule, active = well fitted curve in the direction sought with a large enough effect; inconclusive = small, poorly fitted or top-dose-only effect, or another doubt; inactive = no such curve, though single readings can be large; an effect the other way counts as inactive or inconclusive.

O=C(CSc1nnc(SCc2ccc(Cl)cc2)s1)N/N=C/c1c[nH]c2ccccc12	JMJD2A Tudor 89µM, G9a inh inconclusive, TDP1 inh 22µM, BAZ2B block 35µM
CCN(CC)c1ccc(NC(=O)c2sc3nc(-c4ccccc4)cn3c2C)cc1	JMJD2A Tudor 28µM, G9a inh 5µM, BAZ2B block 7.9µM (no result: Sfp PPTase inh)
CCOCCCNC(=O)c1cccc(OC2CCN(S(C)(=O)=O)CC2)c1	none (no result: G9a inh, TDP1 inh)
Cc1c(C(=O)N2CCN(S(=O)(=O)c3cc(F)ccc3F)CC2)oc2ccccc12	G9a inh inconclusive, BAZ2B block 79µM (no result: Sfp PPTase inh)
O=Cc1ccc(-c2ccccc2C(=O)O)o1	G9a inh inconclusive
CC(C)(C)c1ccc(OCc2ccc(C(=O)N/N=C/c3ccc(O)c(O)c3)cc2)cc1	JMJD2A Tudor inconclusive, G9a inh inconclusive, HP1b binding inh inconclusive, BAZ2B block 32µM
C[C@]12CCC3c4ccc(O)cc4CCC3C1CCC2OC(=O)CCC1CCCC1 (some centres undefined)	none (no result: JMJD2A Tudor, HP1b binding inh, BAZ2B block)
Cc1ccc(C2CC(=O)Oc3ccc(O)cc32)cc1 (centres undefined)	G9a inh 11µM, Sfp PPTase inh inconclusive (no result: JMJD2A Tudor, HP1b binding inh, BAZ2B block)
Cc1ccc(/C=C2/Sc3ccc(C(=O)NCc4ccccn4)cc3NC2=O)cc1	TDP1 inh 31.6µM, BAZ2B block inconclusive
Cc1ccc([N+](=O)[O-])cc1NC(=S)NC(=O)C(C)(C)C	BAZ2B block inconclusive
O=C(O)c1ccc(N=Nc2c(O)ccc3ncccc23)cc1	JMJD2A Tudor 7.9µM, G9a inh 10µM, HP1b binding inh inconclusive, BAZ2B block 1.6µM (no result: TDP1 inh)
COc1ccc(NC(=S)NC(NC(=O)c2ccccc2Cl)C(Cl)(Cl)Cl)c([N+](=O)[O-])c1 (centres undefined)	JMJD2A Tudor inconclusive, BAZ2B block inconclusive
Cc1ccc(-c2c(C(=O)N/N=C/C3CCCCC3)nnn2-c2nonc2N)cc1	BAZ2B block 79.4µM
Cc1cc(C)n(Cc2ccc(C(=O)N/N=C/c3ccc(-c4ccc([N+](=O)[O-])cc4)o3)o2)n1	JMJD2A Tudor 50µM, HP1b binding inh inconclusive, Sfp PPTase inh inconclusive, BAZ2B block 20µM (no result: TDP1 inh)
Cc1ccc(S(=O)(=O)N(C)c2ccc(C(=O)N(CC(C)C)C3CCS(=O)(=O)C3)cc2)cc1 (centres undefined)	none (no result: Sfp PPTase inh)
Cc1csc(NC(=O)c2ccc(OCC3CCCO3)cc2)n1 (centres undefined)	none
S=C(NCCCc1ccccc1)Nc1ccccc1	none
COC(=O)[C@H](NCc1ccc(OC)c(B(O)O)c1)C(C)C	none (no result: G9a inh, TDP1 inh, Sfp PPTase inh, BAZ2B block)
CC[C@]12c3[nH]c4cc(CCC(=O)N(C)C)ccc4c3CCN1C(=O)[C@@H](CC(=O)NCCCOC)C[C@@H]2C(=O)N1CCN(C(=O)c2ccco2)CC1	none (no result: G9a inh, Sfp PPTase inh, BAZ2B block)
CCN(CC)C(=O)c1ccc2c(=O)n(CCOC)c(=S)[nH]c2c1	JMJD2A Tudor 17.8µM, G9a inh 44.7µM, BAZ2B block inconclusive
Cc1ccc(CN(C(=O)COc2ccc(C)c(C)c2)C2CCS(=O)(=O)C2)o1 (centres undefined)	JMJD2A Tudor inconclusive
CC(Oc1ccc(Br)cc1)C(=O)Nc1ccc(S(=O)(=O)N(C)C2CCN(C)CC2)cc1 (centres undefined)	G9a inh 35.5µM (no result: Sfp PPTase inh)
O=C1COc2ccc(S(=O)(=O)N3CCCCCC3)cc2N1	none
CN1CCN(C(=O)c2ccc3c(=O)n(CCc4ccccc4)c(=S)[nH]c3c2)CC1	none (no result: G9a inh, TDP1 inh, Sfp PPTase inh, BAZ2B block)
O=C(O)CCN1C(=O)/C(=C/c2cn(-c3ccccc3)nc2-c2cccs2)SC1=S	JMJD2A Tudor 22.4µM, HP1b binding inh inconclusive
Cn1/c(=N/N=C/c2ccc(N3CCOCC3)cc2)sc2ccccc21	BAZ2B block inconclusive
CC1=C(CC(=O)O)c2cc(F)ccc2C1=Cc1ccc(S(C)(=O)=O)cc1	G9a inh inconclusive (no result: TDP1 inh, Sfp PPTase inh)
C=CCOc1ccc(CNn2cn[nH]c2=S)cc1OC	JMJD2A Tudor 22.4µM, G9a inh 3.16µM
Cn1c[n+](C)cc1/C=N/O	JMJD2A Tudor 50µM, G9a inh 40µM, BAZ2B block 89µM
O=C(CCN1CCCCCC1)Nc1ccc2c(c1)OCCO2	JMJD2A Tudor 5.01µM, G9a inh inconclusive, HP1b binding inh inconclusive, BAZ2B block 56.2µM
CCN(CC)C(=O)c1ccc(S(=O)(=O)NCc2cccnc2)cc1	G9a inh 79µM
CCN1C(=O)/C(=C2/C=CC=CN2C)SC1=S	G9a inh inconclusive, HP1b binding inh inconclusive, Sfp PPTase inh inconclusive, BAZ2B block inconclusive
COc1ccc(NC(=O)c2ccccc2F)cc1Cl	BAZ2B block 56µM
COC(=O)c1ccc2c(=O)n(CCCCCC(=O)N3CCN(c4ccc(Cl)cc4)CC3)c(=O)[nH]c2c1	none (no result: Sfp PPTase inh)
COCC(=O)N1CCC2(CC1)CN(C(=O)Nc1ccccc1)C2	none (no result: JMJD2A Tudor, TDP1 inh, HP1b binding inh, BAZ2B block)
CC1CCC2(CC1)NC(=O)N(CC(=O)N1CC(C)CC(C)C1)C2=O (centres undefined)	none (no result: G9a inh, Sfp PPTase inh, BAZ2B block)
COc1ccc(Cl)cc1NC(=O)C/C(C)=N/NC(=O)c1ccc(O)cc1	G9a inh 70.8µM
O=C(CC(Nc1cccc(Cl)c1Cl)C(=O)O)c1ccccc1 (centres undefined)	G9a inh 28µM, Sfp PPTase inh 8.9µM (no result: TDP1 inh)
CC(=O)COC(=O)c1ccc2noc(-c3ccccc3)c2c1	BAZ2B block 50.1µM
COc1ccc2c(c1)C(=O)[C@H](OC(=O)NCCOc1ccccc1)[C@@H](c1ccc(OC)c(Br)c1)O2	none (no result: JMJD2A Tudor, G9a inh, HP1b binding inh, BAZ2B block)
O=C(Oc1cccc2cccnc12)c1ccco1	BAZ2B block 70.8µM
O=C(O)CCCCCN1C(=O)/C(=C\c2cn(-c3ccccc3)nc2-c2cccs2)SC1=S	JMJD2A Tudor 39.8µM, G9a inh 15.8µM, Sfp PPTase inh inconclusive, BAZ2B block 12.6µM (no result: TDP1 inh)
Cc1ccc(C(=O)/C=C/Nc2cccc(O)c2)cc1	G9a inh inconclusive
